Measured values as given in PubChem BioAssay (NCATS).
Results filed as inconclusive are left out. Calls of active or inactive are those of the source. Calls come from the whole dose curve; as a rule, active = well fitted curve in the direction sought with a large enough effect; inconclusive = small, poorly fitted or top-dose-only effect, or another doubt; inactive = no such curve, though single readings can be large; an effect the other way counts as inactive or inconclusive.

Experiments:
[1] = Quantitative High-Throughput drug screen in 47 multiple myeloma cell lines against the NCATS MIPE library collection: JIM3_ECACC cell viability assay (AID 1918963; note: nearly all actives have a fitted effect of over 35% in size)
How it was run: (§1)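 Relative luminescence from CellTiter-Glo served as the viability signal, referenced to DMSO-treated (100%) and cell-free medium (0%) controls. Treatment lasted 48 hours at 37C with 500 cells per well.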

[2] = Quantitative High-Throughput drug screen in 47 multiple myeloma cell lines against the NCATS MIPE library collection: JIM1_ECACC cell viability assay (AID 1918964)
How it was run: (§2)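 We plated 500 myeloma cells per well, pinned in MIPE 4.0 compounds, and incubated for 48 hours at 37C. ATP was then quantified with CellTiter-Glo, with DMSO and media-only wells defining 100% and 0%.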

[3] = Quantitative High-Throughput drug screen in 47 multiple myeloma cell lines against the NCATS MIPE library collection: INA6_PLB cell viability assay (AID 1918965; note: nearly all actives have a fitted effect of over 55% in size)
How it was run: as §1

[4] = Quantitative High-Throughput drug screen in 47 multiple myeloma cell lines against the NCATS MIPE library collection: JJN3_DSMZ cell viability assay (AID 1918966; note: nearly all actives have a fitted effect of over 50% in size)
How it was run: as §2

[5] = Quantitative High-Throughput drug screen in 47 multiple myeloma cell lines against the NCATS MIPE library collection: Karpas25_ECACC cell viability assay (AID 1918968; note: nearly all actives have a fitted effect of over 35% in size)
How it was run: as §2

[6] = Quantitative High-Throughput drug screen in 47 multiple myeloma cell lines against the NCATS MIPE library collection: KMS27_JCRB cell viability assay (AID 1918970); note: nearly all actives have a fitted effect of over 30% in size
How it was run: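 CellTiter-Glo luminescence after 48 h drug exposure at 37 °C; 500 cells/well, 1536-well format, pin-tool compound addition; DMSO = 100%, media-only = 0% viability.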

[7] = Quantitative High-Throughput drug screen in 47 multiple myeloma cell lines against the NCATS MIPE library collection: KMS12BM_JCRB cell viability assay (AID 1918971); note: nearly all actives have a fitted effect of over 35% in size
How it was run: (§3)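 Inhibition of cell viability is measured here. Each line was plated at 500 cells per well, treated with MIPE 4.0 drugs, kept 48 hours at 37C, then assayed for ATP content by CellTiter-Glo luminescence.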

[8] = Quantitative High-Throughput drug screen in 47 multiple myeloma cell lines against the NCATS MIPE library collection: KMS12PE_JCRB cell viability assay (AID 1918972); note: nearly all actives have a fitted effect of over 30% in size
How it was run: as §1

[9] = Quantitative High-Throughput drug screen in 47 multiple myeloma cell lines against the NCATS MIPE library collection: KMS20_JCRB cell viability assay (AID 1918973); note: nearly all actives have a fitted effect of over 45% in size
How it was run: as §2

[10] = Quantitative High-Throughput drug screen in 47 multiple myeloma cell lines against the NCATS MIPE library collection: KMS26_JCRB cell viability assay (AID 1918975); note: nearly all actives have a fitted effect of over 45% in size
How it was run: as §3

[11] = Quantitative High-Throughput drug screen in 47 multiple myeloma cell lines against the NCATS MIPE library collection: MOLP8_DSMZ cell viability assay (AID 1918977); note: nearly all actives have a fitted effect of over 45% in size
How it was run: (§4)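 Readout: median RLU from CellTiter-Glo after 5 min at room temperature. Preceding step was 48 h drug treatment of 500 cells/well at 37 °C, 5% CO2, with DMSO-only and media-only control wells.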

[12] = Quantitative High-Throughput drug screen in 47 multiple myeloma cell lines against the NCATS MIPE library collection: NCIH929_DSMZ cell viability assay (AID 1918978); note: nearly all actives have a fitted effect of over 35% in size
How it was run: as §4

[13] = Quantitative High-Throughput drug screen in 47 multiple myeloma cell lines against the NCATS MIPE library collection: OCIMY1_PLB cell viability assay (AID 1918979); note: nearly all actives have a fitted effect of over 35% in size
How it was run: as §4

[14] = Quantitative High-Throughput drug screen in 47 multiple myeloma cell lines against the NCATS MIPE library collection: MM1S_ATCC cell viability assay (AID 1918980); note: nearly all actives have a fitted effect of over 45% in size
How it was run: as §4

[15] = Quantitative High-Throughput drug screen in 47 multiple myeloma cell lines against the NCATS MIPE library collection: MM1R_ATCC cell viability assay (AID 1918981); note: nearly all actives have a fitted effect of over 35% in size
How it was run: as §4

[16] = Quantitative High-Throughput drug screen in 47 multiple myeloma cell lines against the NCATS MIPE library collection: LP1_DSMZ cell viability assay (AID 1918982); note: nearly all actives have a fitted effect of over 35% in size
How it was run: as §4

[17] = Quantitative High-Throughput drug screen in 47 multiple myeloma cell lines against the NCATS MIPE library collection: H1112_PLB cell viability assay (AID 1918967; note: nearly all actives have a fitted effect of over 30% in size)
How it was run: as §2

[18] = Quantitative High-Throughput drug screen in 47 multiple myeloma cell lines against the NCATS MIPE library collection: KMS21BM_JCRB cell viability assay (AID 1918974); details: ATP luminescence, 48 h; viability: at 45.8 µM (top of the series)
How it was run: as §2

[19] = Quantitative High-Throughput drug screen in 47 multiple myeloma cell lines against the NCATS MIPE library collection: MMM1_PLB cell viability assay (AID 1918976); note: nearly all actives have a fitted effect of over 35% in size
How it was run: as §4
Potency is the fitted concentration of half-maximal effect.

COc1cc(NCc2ccc3nc(N)nc(N)c3c2C)cc(OC)c1OC
active: Potency [1] 0.418 µM | Potency [2] 2.96 µM | Potency [3] 1.32 µM | Potency [4] 3.72 µM | Potency [5] 4.18 µM | Potency [6] 0.59 µM | Potency [7] 13.2 µM | Potency [8] 0.935 µM | Potency [9] 7.43 µM | Potency [10] 5.9 µM | Potency [11] 5.26 µM | Potency [12] 3.72 µM | Potency [13] 13.2 µM | Potency [14] 8.33 µM | Potency [15] 7.43 µM | Potency [16] 1.48 µM

CC(C)OC(=O)C(C(=O)OC(C)C)=C1SC=CS1
active: Potency [7] 14.8 µM | viability [18] 403% | Potency [10] 0.003 µM
inactive: Potency [1] | Potency [2] | Potency [4] | Potency [17] | Potency [5] | Potency [8] | Potency [12] | Potency [13]

C[C@@H](CN1CC(=O)NC(=O)C1)N1CC(=O)NC(=O)C1
inactive: Potency [1] | Potency [2] | Potency [4] | Potency [10] | Potency [16]
active: Potency [3] 10.5 µM | Potency [17] 16.6 µM | Potency [6] 3.72 µM | Potency [8] 1.66 µM | Potency [12] 16.6 µM | Potency [14] 3.32 µM

NC1(c2ccc(-c3nc4ccn5c(=O)[nH]nc5c4cc3-c3ccccc3)cc2)CCC1
active: Potency [1] 0.662 µM | Potency [2] 1.48 µM | Potency [3] 11.8 µM | Potency [4] 5.26 µM | Potency [17] 0.0833 µM | Potency [5] 5.26 µM | Potency [7] 23.5 µM | Potency [8] 0.296 µM | Potency [9] 5.26 µM | Potency [10] 14.8 µM | Potency [19] 0.332 µM | Potency [11] 3.72 µM | Potency [12] 0.059 µM | Potency [14] 0.662 µM | Potency [15] 5.26 µM

CC1=CC(=O)c2ccccc2C1=O
active: Potency [1] 23.5 µM | Potency [3] 8.33 µM | Potency [4] 13.2 µM | Potency [17] 20.9 µM | Potency [10] 10.5 µM | Potency [12] 9.35 µM | Potency [14] 18.7 µM | Potency [15] 9.35 µM | Potency [16] 23.5 µM
inactive: Potency [2]

CC(N)C12CC3CC(CC(C3)C1)C2 (stereo not given)
inactive: Potency [1] | Potency [2] | Potency [3] | Potency [4] | Potency [17] | Potency [5] | Potency [6] | Potency [8] | Potency [9] | Potency [10] | Potency [11] | Potency [12] | Potency [13] | Potency [14] | Potency [15] | Potency [16]

Cn1nnc2c(C(N)=O)ncn2c1=O
inactive: Potency [1] | Potency [2] | Potency [4] | Potency [5] | Potency [6] | Potency [9] | Potency [10] | Potency [19] | Potency [11] | Potency [12] | Potency [13] | Potency [16]

Cc1cc(NS(=O)(=O)c2ccc(N)cc2)no1
active: Potency [14] 9.35 µM
inactive: Potency [1] | Potency [2] | Potency [3] | Potency [5] | Potency [6] | Potency [7] | Potency [8] | Potency [9] | Potency [18] | Potency [10] | Potency [11] | Potency [13]

COc1nc(N)nc2c1ncn2[C@@H]1O[C@H](CO)[C@@H](O)[C@@H]1O
active: Potency [4] 13.2 µM | Potency [9] 23.5 µM
inactive: Potency [1] | Potency [2] | Potency [17] | Potency [7] | Potency [8] | Potency [10] | Potency [11] | Potency [12] | Potency [13] | Potency [15] | Potency [16]

CNNCc1ccc(C(=O)NC(C)C)cc1
active: Potency [7] 4.69 µM | Potency [18] 2.35 µM | Potency [10] 18.7 µM | Potency [15] 11.8 µM
inactive: Potency [1] | Potency [2] | Potency [4] | Potency [17] | Potency [6] | Potency [8] | Potency [12] | Potency [13]

CCCc1cc(C(N)=S)ccn1
inactive: Potency [1] | Potency [2] | Potency [3] | Potency [4] | Potency [17] | Potency [6] | Potency [7] | Potency [9] | Potency [11] | Potency [12] | Potency [13] | Potency [15] | Potency [16]

C[C@@H]1C[C@H]2[C@@H]3CCC4=CC(=O)C=C[C@]4(C)[C@@]3(Cl)[C@@H](O)C[C@]2(C)[C@@]1(OC(=O)c1ccco1)C(=O)CCl
active: Potency [1] 9.35 µM | Potency [2] 7.43 µM | Potency [3] 2.96 µM | Potency [4] 2.35 µM | Potency [17] 5.26 µM | Potency [6] 10.5 µM | Potency [7] 18.7 µM | Potency [9] 7.43 µM | Potency [10] 14.8 µM | Potency [19] 18.7 µM | Potency [12] 3.32 µM | Potency [15] 16.6 µM

COc1cc([C@@H]2c3cc4c(cc3[C@H](O)[C@H]3COC(=O)[C@H]23)OCO4)cc(OC)c1OC
inactive: Potency [1] | Potency [2] | Potency [3] | Potency [4] | Potency [5] | Potency [6] | Potency [18] | Potency [12] | Potency [13] | Potency [14] | Potency [16]

CCCN[C@H]1CCc2nc(N)sc2C1
inactive: Potency [1] | Potency [2] | Potency [3] | Potency [4] | Potency [17] | Potency [9] | Potency [11] | Potency [13] | Potency [16]
active: Potency [5] 2.09 µM | Potency [14] 0.833 µM

CCC(=O)O[C@]1(C(=O)SCF)[C@H](C)C[C@H]2[C@@H]3C[C@H](F)C4=CC(=O)C=C[C@]4(C)[C@@]3(F)[C@@H](O)C[C@@]21C
active: Potency [17] 20.9 µM
inactive: Potency [1] | Potency [2] | Potency [4] | Potency [7] | Potency [8] | Potency [10] | Potency [11] | Potency [16]
